The whole screen tested about 68,000 compounds, of which about 2,700 (4%) showed an effect of 50% or more. Only a selection was taken, and strong results are over-represented in it overall.
Test system: Plasmodium berghei
Assay: Screen against P. berghei liver stage (PbLuc), transformed with Luciferase, at 2uM
Type: functional, HepG2
Conditions: tested at 2 uM

SMILES	INHIBITION [%]
CNc1cc(C2CCCN2Cc2ccc(OCC(=O)O)cc2)ccn1 (configuration not stated)	29.06
CS(=O)(=O)NC(=O)c1cnc2c(cnn2C2CCCC2)c1	64.35
CC(=O)Nc1ccc(CN2CCOC2=O)cc1	55.66
CC(C)CN1CCCn2nc(CNC(=O)Cc3cccc(O)c3)cc2C1	49.95
COCC(=O)N1CCN(C(=O)Cc2cccs2)[C@H]2CS(=O)(=O)C[C@H]21	54.47
OC1CCN(Cc2c(-c3ccco3)[nH]c3ncccc23)CC1	8.09
O=C(NCC1CC1)C1CN(C(=O)c2cccc(Cl)c2)CC12CCOCC2 (configuration not stated)	71.99
CN1[C@@H](CCC(=O)NCc2ccc(F)cc2)CNC(=O)[C@H]2NCC[C@H]21	4
CCS(=O)(=O)Cc1ccn(-c2cccc(F)c2)n1	6.82
c1cc(CN2Cc3nccn3CC(Cn3cncn3)C2)ccn1 (configuration not stated)	-6.68
COCCC(=O)N1CCc2cc(Cl)cc(Cl)c2C1	-10.6
Cc1noc(C)c1CN1CCC2(CCN(Cc3cccc(F)c3)CC2)C1	24.04
Cc1cnn(CC2CCCN2C(=O)CCc2ccncc2)c1 (configuration not stated)	-5.39
Cc1ccccc1OCC(O)CN1CCC(Cn2cccn2)CC1 (configuration not stated)	33.22
COc1ccc(CC(=O)N2CCN(Cc3ccco3)C[C@@H]2C)cc1	19.69
O=C([C@H]1C[C@H]2OCC[C@H]2N(Cc2ccccc2F)C1)N1CCCCO1	29.33
Cc1cc(C(=O)N2CC[C@@H]3CN(CCC(C)C)S(=O)(=O)[C@@H]3CC2)no1	36.44
Cc1cccc(N2CC3(COCCN(c4ccncn4)C3)OCC2=O)c1 (configuration not stated)	7.33
Cc1noc(C(C)N2CCN(CCn3ccccc3=O)CC2)n1 (configuration not stated)	25.78
COc1ccc(C(=O)C2CCCN(c3nccc(N)n3)C2)c(C)c1 (configuration not stated)	22.5
CS(=O)(=O)N1CC2(CCN(C(=O)c3csnn3)CC2)c2ccccc21	54.01
c1cc(CNCc2ccnc(N3CCOCC3)c2)c2c(c1)OCCO2	1.22
N#Cc1cccc(N2CCC3(CCC(=O)N(CC4CCCO4)C3)CC2)n1 (configuration not stated)	-41.11

SMILES	INHIBITION [%]
Cc1ccn2c(F)c(C(=O)N3CCC4(CCC(=O)N(C)C4)CC3)nc2c1	6.81
Cc1ccc(C2COCCN2C(=O)c2cccc(N(C)C)c2)o1 (configuration not stated)	43.34
COc1ccc2c(c1)nc1n2[C@@H](CNCc2nccs2)COC1	24.42
c1cn(Cc2ccc(N3CCCN(C4CCCC4)CC3)nc2)cn1	4.63
Cc1ccc(N2C(=O)N[C@@H]3CCN(C(=O)C4CC4)[C@@H]3C2=O)cc1	56.76
COc1cccc(S(=O)(=O)NC(=O)COC2CCCCC2)c1	-1.02
CC[C@@]1(O)CCN(C(=O)CN(C)Cc2ccc(F)cc2)C[C@H]1O	25.06
CC(C)Oc1ncc(C(=O)N2CCC(CC(N)=O)CC2)cc1Cl	64.9
CCOc1ccc(Cl)c(C(=O)NCc2ccc(C(=O)NC)cc2)n1	23.92
CN1CCN(S(=O)(=O)c2ccc(C(=O)N3CC[C@@H](O)C3)cc2)CC1=O	-27.61
CC(C)N1CCC2(CC1)CN(C)C(=O)C[C@H]2C(F)(F)F	-24.39
Cc1cccc(Cn2cc(C)c(N)n2)c1	62.99
CC(Oc1ccccc1)C(=O)N1CCCN(Cc2nccn2C)CC1 (configuration not stated)	-12.05
CN(C)CCn1c2c(ccc1=O)CCN(C(=O)c1cccs1)CC2	53.27
O=C(Cn1cccn1)N1CCc2[nH]nc(-c3ccc4c(c3)OCO4)c2C1	37.41
O=C(c1ccncc1)N1C[C@H]2CC[C@@H](C1)N(C(=O)N1CCOCC1)C2	-58.5
Cc1oc(C(=O)O)cc1S(=O)(=O)Nc1cccc(-n2nccc2C)c1	37.15
Cc1cnn(CC2CCCCN2CCCS(N)(=O)=O)c1 (configuration not stated)	8.1
Cc1nc2c(c(N3CCC4(CCCNC4=O)C3)n1)CCC2 (configuration not stated)	27.85
Cc1nc(C)n(CC2CN(CCOc3ccc(C#N)cc3)CCO2)n1 (configuration not stated)	50.05
Fc1ccc(CN2CCCC3(COCCN(Cc4c[nH]nn4)C3)C2)cc1 (configuration not stated)	23.81
CCNC(=O)[C@@H]1C[C@H](NC(=O)c2ccc(C)s2)CN1Cc1ccc(C)o1	-12.44
Cc1cccc(-n2ncc3c(=O)n(CCN4CCCCC4)cnc32)c1C	-34.12

SMILES	INHIBITION [%]
c1cnc(N2CCCC(NCc3ccc(-n4ccnc4)cc3)C2)nc1 (configuration not stated)	1.91
Cn1nc(Cn2cccn2)c2c1CN(Cc1ccsc1)C2	15.9
Cn1cc(C(=O)N2CC[C@@H]3[C@@H]2CCN3Cc2ccncc2)cn1	70.31
COCCn1c2c(ccc1=O)CC(NCc1cccnc1OC)CC2 (configuration not stated)	-1.81
Cc1noc(C)c1S(=O)(=O)N(CC(N)=O)CC(C)C	23.08
Cn1c(=O)oc2cc(Nc3nccnc3C#N)ccc21	9.42
O=C(c1cnc(-c2ccccn2)s1)N1CCCC(n2cccn2)C1 (configuration not stated)	51.94
N#Cc1ccc(NCc2cccc(COC3CCOCC3)c2)nc1	66.24
O=C(CNC(=O)c1ccccc1I)NCc1ccccc1F	-20.75
CCc1nc(N)nc(N2CCCC3(CCOCC3)C2)c1C	39.57
Cc1cc(CNCCNS(C)(=O)=O)sc1Br	20.76
Cn1ccnc1CN1CCOC(Cc2ccccc2)C1 (configuration not stated)	-19.43
COc1ccc(CNC(=O)N2CCC(Cc3cnn(C)c3)C2)cc1C (configuration not stated)	20.28
Cc1cccc(CN2CCC3(CCCN(C(=O)N4CCCC4)C3)C2=O)n1 (configuration not stated)	-9.14
O=C(C1CCOCC1)N1C[C@@H]2[C@@H](C1)OCC(=O)N2Cc1ccncc1	-25.8
O=c1n(Cc2ncccn2)nc(C2CCNCC2)n1-c1ccccc1	-0.59
CC(NC1CCSCC1)c1ccccc1-n1cccn1 (configuration not stated)	27.52
CCN1C(=O)C(C#N)=C(C)/C(=C/C2=Cc3ccccc3OC2)C1=O	45.67
N#Cc1cccnc1N1CCCN(C(=O)CCn2cccn2)CC1	41.76
Cc1cnn(CC2CCCN2C(=O)c2ccc(-n3cccn3)nc2)c1 (configuration not stated)	-26.85
Cc1csc(N2CCC(NCC3(O)CCc4ccccc43)CC2)n1 (configuration not stated)	72.05

From ChEMBL document CHEMBL4513216, “Probing the Open Global Health Chemical Diversity Library for Multistage-Active Starting Points for Next-Generation Antimalarials” (ACS Infect Dis, 2020)
